We go through ten sequences from publication PMC8384837, “Expanding the binding specificity for RNA recognition by a PUF domain”.

Assay in all cases: yeast three-hybrid, YBZ-1, SC-Leu-His + 0.5 mM 3-AT, 4 days
Holding throughout (conditions): tags: N-Gal4 AD-HA kept; label: inside an RPR1-promoter hybrid RNA with tandem MS2 sites; ssRNA

In test [1] the target is PUM1 PUF domain R3-GRV (Homo sapiens, UniProt Q14671 828-1176, C935G;Q939V). The gist of the method:
(§1)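 Pumilio-1 PUF domain libraries, randomized (NNK) at the three base-contacting residues of each repeat, were co-expressed with matching RNA elements from a centromeric plasmid in strain YBZ-1 (LexA–MS2 coat fusion, HIS3 reporter). Transformants were plated on SC-Leu (input) and SC-Leu-His + 0.5 mM 3-AT (selection) for four days, and repeat regions were PCR-amplified and Illumina-sequenced. The interaction score is the log2 change in variant frequency from input to selection, with pseudocount 1 where absent.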

Test [2] deals with PUM1 PUF domain R8-GWQ (Homo sapiens, UniProt Q14671 828-1176, N1122G;Y1123W). The essentials:
as §1

Test [3] has as its target PUM1 PUF domain R4-SCS (Homo sapiens, UniProt Q14671 828-1176, N971S;H972C;Q975S). The gist of the method: as §1
Test [4] concerns the target PUM1 PUF domain R5-MRE (Homo sapiens, UniProt Q14671 828-1176, C1007M;Q1011E). The gist of the method:
as §1

Test [5] concerns the target PUM1 PUF domain R1-TFE (Homo sapiens, UniProt Q14671 828-1176, S863T;R864F;Q867E). The essentials: as §1
Test [6] deals with PUM1 PUF domain R4-SNF (Homo sapiens, UniProt Q14671 828-1176, N971S;H972N;Q975F). The essentials:
as §1

Test [7] addresses PUM1 PUF domain R5-TKR (Homo sapiens, UniProt Q14671 828-1176, C1007T;R1008K;Q1011R). The essentials: as §1
The target of test [8] is PUM1 PUF domain R5-KAD (Homo sapiens, UniProt Q14671 828-1176, C1007K;R1008A;Q1011D). The essentials:
as §1

The target of test [9] is PUM1 PUF domain R5-DLR (Homo sapiens, UniProt Q14671 828-1176, C1007D;R1008L;Q1011R). The essentials:
as §1

Test [10] concerns the target PUM1 PUF domain R4-HNI (Homo sapiens, UniProt Q14671 828-1176, N971H;H972N;Q975I). The gist of the method:
as §1

PUM1 PUF domain R5-TKR, sequence (Q14671 828-1176 C1007T/R1008K/Q1011R): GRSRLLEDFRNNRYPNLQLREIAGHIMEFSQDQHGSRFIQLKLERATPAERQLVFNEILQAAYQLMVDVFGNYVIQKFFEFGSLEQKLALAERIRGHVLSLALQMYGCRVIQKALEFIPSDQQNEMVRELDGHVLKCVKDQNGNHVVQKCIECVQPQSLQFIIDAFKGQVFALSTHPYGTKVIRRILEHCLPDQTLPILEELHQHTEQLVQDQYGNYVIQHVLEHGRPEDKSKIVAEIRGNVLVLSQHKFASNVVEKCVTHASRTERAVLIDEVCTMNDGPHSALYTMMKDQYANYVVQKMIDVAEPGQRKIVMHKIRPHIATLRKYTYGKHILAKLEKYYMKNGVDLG
PUM1 PUF domain R5-DLR, sequence (Q14671 828-1176 C1007D/R1008L/Q1011R): as the sequence (Q14671 828-1176 C1007T/R1008K/Q1011R) above, with T180D, K181L counted along it
PUM1 PUF domain R5-KAD, sequence (Q14671 828-1176 C1007K/R1008A/Q1011D): as the sequence (Q14671 828-1176 C1007T/R1008K/Q1011R) above, with T180K, K181A, R184D counted along it
PUM1 PUF domain R4-SNF, sequence (Q14671 828-1176 N971S/H972N/Q975F): as the sequence (Q14671 828-1176 C1007T/R1008K/Q1011R) above, with N144S, H145N, Q148F, T180C, K181R, R184Q counted along it

As for “GGCUAGAACUAGUGGAUCCCCCGGCGCCCGGCGGCUCGAGCCCGGGUAAGUGUAAUUAGUCUGCAUGCCGCCGGGCGCCAUGCCUGCAGGUCGACUCUAGAAAACAUG”, the binding signal in test [1] is 1.12 log2 enrichment (interaction score).

Turning to “GGCUAGAACUAGUGGAUCCCCCGGCGCCCGGCGGCUCGAGCCCGGGUAAGUGUAAAUAGUCUGCAUGCCGCCGGGCGCCAUGCCUGCAGGUCGACUCUAGAAAACAUG”, the binding signal is 2.81 log2 enrichment (interaction score) in test [1], 2.82 log2 enrichment (interaction score) in test [2], 2.13 log2 enrichment (interaction score) in [3] and 1.14 log2 enrichment (interaction score) in test [4]. Consider “GGCUAGAACUAGUGGAUCCCCCGGCGCCCGGCGGCUCGAGCCCGGGUAAGUGUAAAUUGUCUGCAUGCCGCCGGGCGCCAUGCCUGCAGGUCGACUCUAGAAAACAUG”, for which the binding signal in test [5] was 3.49 log2 enrichment (interaction score). As to “GGCUAGAACUAGUGGAUCCCCCGGCGCCCGGCGGCUCGAGCCCGGGUAAGUGUAAAUGGUCUGCAUGCCGCCGGGCGCCAUGCCUGCAGGUCGACUCUAGAAAACAUG”, the binding signal in test [5] is 6.33 log2 enrichment (interaction score). For the sequence “GGCUAGAACUAGUGGAUCCCCCGGCGCCCGGCGGCUCGAGCCCGGGUAAGUGUACAUAGUCUGCAUGCCGCCGGGCGCCAUGCCUGCAGGUCGACUCUAGAAAACAUG”, the binding signal in test [3] is 0.74 log2 enrichment (interaction score); in test [6], 3.39 log2 enrichment (interaction score).

With “GGCUAGAACUAGUGGAUCCCCCGGCGCCCGGCGGCUCGAGCCCGGGUAAGUGUCAAUAGUCUGCAUGCCGCCGGGCGCCAUGCCUGCAGGUCGACUCUAGAAAACAUG”, the binding signal is 6.59 log2 enrichment (interaction score) in [7], 2.78 log2 enrichment (interaction score) in test [8] and 4.71 log2 enrichment (interaction score) in test [9]. In the case of “GGCUAGAACUAGUGGAUCCCCCGGCGCCCGGCGGCUCGAGCCCGGGUAAGCGUAAAUAGUCUGCAUGCCGCCGGGCGCCAUGCCUGCAGGUCGACUCUAGAAAACAUG”, in test [2], the binding signal was 3.56 log2 enrichment (interaction score). Consider “GGCUAGAACUAGUGGAUCCCCCGGCGCCCGGCGGCUCGAGCCCGGGUAAGUGUUAAUAGUCUGCAUGCCGCCGGGCGCCAUGCCUGCAGGUCGACUCUAGAAAACAUG”, for which the binding signal in test [4] is 0.96 log2 enrichment (interaction score). Consider “GGCUAGAACUAGUGGAUCCCCCGGCGCCCGGCGGCUCGAGCCCGGGUAAGUGUGAAUAGUCUGCAUGCCGCCGGGCGCCAUGCCUGCAGGUCGACUCUAGAAAACAUG”, for which the binding signal in test [4] was 2.77 log2 enrichment (interaction score). For “GGCUAGAACUAGUGGAUCCCCCGGCGCCCGGCGGCUCGAGCCCGGGUAAGUGUAUAUAGUCUGCAUGCCGCCGGGCGCCAUGCCUGCAGGUCGACUCUAGAAAACAUG”, the figures for the binding signal in test [3] and in test [10] were 1.72 log2 enrichment (interaction score) and 4.84 log2 enrichment (interaction score), respectively.
